Where a name gives a salt, the structure may show the parent alone. ± gives the standard deviation of the averaged measurements.
Experiments:
[1] = system: Saccharomyces cerevisiae BY4741 SeMeCo community; assay: mean cell size (pixel area) (pixels); higher = larger cells; details: 10 µM; 24 h; SM minimal medium
Outline: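 Yeast cells were fixed with paraformaldehyde, imaged by automated confocal microscopy and analysed in Harmony to obtain mean cell pixel area per well. They came from a four-plasmid fluorescent Saccharomyces cerevisiae BY4741 community, each plasmid complementing one auxotrophy and carrying a fluorescent marker. Before imaging, 70 µl of culture at OD600 = 0.3 was incubated for 24 h in SM medium in 384-well plates predosed acoustically with drug (final 10 µM). Values are means of 3 replicates. Same SeMeCo high-content imaging drug screen: Selleck FDA-approved drugs at 10 µM, 24 h in SM medium, 384-well plates, 3 replicates.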

[2] = system: Saccharomyces cerevisiae BY4741 SeMeCo community; assay: z-score of prototroph abundance vs DMSO median; higher = larger share of this subpopulation than in DMSO controls; details: 10 µM; 24 h; SM minimal medium; subpopulation (auxotrophy): Prototroph
Outline: (§1)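 Automated confocal microscopy of paraformaldehyde-fixed cells was used to follow a Saccharomyces cerevisiae BY4741 community carrying four plasmids, each restoring one auxotrophy and encoding a distinct fluorescent protein. The community was pre-grown overnight to OD600 1.0, diluted to 0.3, and added at 70 µl to 384-well plates acoustically predosed with library drugs (10 µM final) for 24 h of growth in minimal SM medium. Single-auxotroph fluorescent strains set thresholds and autofluorescence correction, and each subpopulation's abundance was scored as a z-score against the vehicle-well median.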

[3] = system: Saccharomyces cerevisiae BY4741 SeMeCo community; assay: z-score of subpopulation abundance vs DMSO median, subpopulation auxotrophic for M; higher = larger share of this subpopulation than in DMSO controls; details: 10 µM; 24 h; SM minimal medium; subpopulation (auxotrophy): M
Outline: as §1

[4] = system: Saccharomyces cerevisiae BY4741 SeMeCo community; assay: z-score of subpopulation abundance vs DMSO median, subpopulation auxotrophic for L; higher = larger share of this subpopulation than in DMSO controls; details: 10 µM; 24 h; SM minimal medium; subpopulation (auxotrophy): L
Outline: as §1

[5] = system: Saccharomyces cerevisiae BY4741 SeMeCo community; assay: z-score of subpopulation abundance vs DMSO median, subpopulation auxotrophic for U; higher = larger share of this subpopulation than in DMSO controls; details: 10 µM; 24 h; SM minimal medium; subpopulation (auxotrophy): U
Outline: as §1

[6] = system: Saccharomyces cerevisiae BY4741 SeMeCo community; assay: z-score of subpopulation abundance vs DMSO median, subpopulation auxotrophic for H; higher = larger share of this subpopulation than in DMSO controls; details: 10 µM; 24 h; SM minimal medium; subpopulation (auxotrophy): H
Outline: as §1

[7] = system: Saccharomyces cerevisiae BY4741 SeMeCo community; assay: z-score of subpopulation abundance vs DMSO median, subpopulation auxotrophic for LU; higher = larger share of this subpopulation than in DMSO controls; details: 10 µM; 24 h; SM minimal medium; subpopulation (auxotrophy): LU
Outline: as §1

[8] = system: Saccharomyces cerevisiae BY4741 SeMeCo community; assay: z-score of subpopulation abundance vs DMSO median, subpopulation auxotrophic for LM; higher = larger share of this subpopulation than in DMSO controls; details: 10 µM; 24 h; SM minimal medium; subpopulation (auxotrophy): LM
Outline: as §1

[9] = system: Saccharomyces cerevisiae BY4741 SeMeCo community; assay: z-score of subpopulation abundance vs DMSO median, subpopulation auxotrophic for HM; higher = larger share of this subpopulation than in DMSO controls; details: 10 µM; 24 h; SM minimal medium; subpopulation (auxotrophy): HM
Outline: as §1

[10] = system: Saccharomyces cerevisiae BY4741 SeMeCo community; assay: z-score of subpopulation abundance vs DMSO median, subpopulation auxotrophic for HU; higher = larger share of this subpopulation than in DMSO controls; details: 10 µM; 24 h; SM minimal medium; subpopulation (auxotrophy): HU
Outline: as §1

[11] = system: Saccharomyces cerevisiae BY4741 SeMeCo community; assay: z-score of subpopulation abundance vs DMSO median, subpopulation auxotrophic for UM; higher = larger share of this subpopulation than in DMSO controls; details: 10 µM; 24 h; SM minimal medium; subpopulation (auxotrophy): UM
Outline: as §1

[12] = system: Saccharomyces cerevisiae BY4741 SeMeCo community; assay: z-score of subpopulation abundance vs DMSO median, subpopulation auxotrophic for HLU; higher = larger share of this subpopulation than in DMSO controls; details: 10 µM; 24 h; SM minimal medium; subpopulation (auxotrophy): HLU
Outline: as §1

[13] = system: Saccharomyces cerevisiae BY4741 SeMeCo community; assay: z-score of subpopulation abundance vs DMSO median, subpopulation auxotrophic for LUM; higher = larger share of this subpopulation than in DMSO controls; details: 10 µM; 24 h; SM minimal medium; subpopulation (auxotrophy): LUM
Outline: as §1

[14] = system: Saccharomyces cerevisiae BY4741 SeMeCo community; assay: z-score of subpopulation abundance vs DMSO median, subpopulation auxotrophic for HLUM; higher = larger share of this subpopulation than in DMSO controls; details: 10 µM; 24 h; SM minimal medium; subpopulation (auxotrophy): HLUM
Outline: as §1

[15] = system: Saccharomyces cerevisiae BY4741 SeMeCo community; assay: z-score of subpopulation abundance vs DMSO median, subpopulation auxotrophic for HLM; higher = larger share of this subpopulation than in DMSO controls; details: 10 µM; 24 h; SM minimal medium; subpopulation (auxotrophy): HLM
Outline: as §1

[16] = system: Saccharomyces cerevisiae BY4741 SeMeCo community; assay: z-score of subpopulation abundance vs DMSO median, subpopulation auxotrophic for HUM; higher = larger share of this subpopulation than in DMSO controls; details: 10 µM; 24 h; SM minimal medium; subpopulation (auxotrophy): HUM
Outline: as §1

[17] = system: Saccharomyces cerevisiae BY4741 SeMeCo community; assay: z-score of subpopulation abundance vs DMSO median, subpopulation auxotrophic for HL; higher = larger share of this subpopulation than in DMSO controls; details: 10 µM; 24 h; SM minimal medium; subpopulation (auxotrophy): HL
Outline: as §1

| Structure (SMILES) | mean cell size [1] | z-score of prototroph abundance [2] | z-score of subpopulation abundance [3] | z-score of subpopulation abundance [4] | z-score of subpopulation abundance [5] | z-score of subpopulation abundance [6] | z-score of subpopulation abundance [7] | z-score of subpopulation abundance [8] | z-score of subpopulation abundance [9] | z-score of subpopulation abundance [10] | z-score of subpopulation abundance [11] | z-score of subpopulation abundance [12] | z-score of subpopulation abundance [13] | z-score of subpopulation abundance [14] | z-score of subpopulation abundance [15] | z-score of subpopulation abundance [16] | z-score of subpopulation abundance [17] |
| --- | --- | --- | --- | --- | --- | --- | --- | --- | --- | --- | --- | --- | --- | --- | --- | --- | --- |
| CCC[C@@H]1C[C@@H](C(=O)N[C@@H]([C@H]2O[C@H](SC)[C@H](O)[C@@H](O)[C@H]2O)[C@@H](C)O)N(C)C1 [Lincomycin HCl] | 12.4 ± 0.14 | 0.69 | 0.32 | -0.98 | -0.24 | -0.53 | -0.63 | -0.14 | -0.17 | -0.73 | 0.19 | -0.34 | -0.87 | -0.36 |  |  |  |
| CCCCCCCCCCCCCCCCCCOP(=O)([O-])OC1CC[N+](C)(C)CC1 [Perifosine (KRX-0401)] | 9.8 ± 0.56 | -18.5 | -5.15 |  | -2.84 | 3.48 | 12.1 | 1.78 | 12.7 | 8.89 | 7.06 | 13.3 | 10.2 | 180 | 31.5 | 45.1 |  |
| O=C(O)c1cccnc1Nc1cccc(C(F)(F)F)c1 [Niflumic acid] | 12.9 ± 0.17 | -0.15 | 0.7 | -0.68 | 0.51 |  | 0.28 | -0.15 | -0.03 | -0.46 |  | -0.64 | 0.4 |  |  |  | -0.39 |
| NC(=O)c1ncn([C@@H]2O[C@H](CO)[C@@H](O)[C@H]2O)n1 [Ribavirin] | 12.45 ± 0.12 | -0.16 | -0.5 |  | 1.52 | -0.52 | 0.48 | -0.41 | -0.41 | 0.42 | 0.53 | -0.19 | 0.09 | -0.37 | -0.6 | 0.49 | -0.89 |
| CC(=O)OCC1=C(C(=O)O)N2C(=O)C(NC(=O)CSC(=NC(C)C)NC(C)C)C2SC1 (stereo unspecified) [Cefathiamidine] |  | 0.65 | -0.3 | -0.86 | 0.86 | -0.66 | -0.47 |  |  |  | 0.84 | -1.21 | -0.68 | -1.54 |  | 0.21 | -1.06 |
| CC[C@@]1(O)C(=O)OCc2c1cc1n(c2=O)Cc2cc3cc(O)ccc3nc2-1 [Hydroxy Camptothecine] | 12.5 ± 0.14 | 1.27 | 3.88 |  | -5.21 | 3.18 | -3.85 | 3.19 | 3.39 | -4.32 | -4.43 | -1.2 | -1.35 | 0.8 | 1.86 | -1.9 | 2.22 |
| COc1ccc(Cl)cc1C(=O)NCCc1ccc(S(=O)(=O)NC(=O)NC2CCCCC2)cc1 [Glyburide (Glibenclamide)] | 12.36 ± 0.11 | -0.6 | -0.21 | 1.58 | -0.59 | 0.81 | -0.07 |  | 0.56 | -0.2 | -0.02 | 0.43 | 1.11 | 0.01 |  |  | 1.09 |
| CO/N=C(\C(=O)N[C@@H]1C(=O)N2C(C(=O)O)=C(Cn3ccc(=N)n3CCO)CS[C@H]12)c1csc(N)n1 [Cefoselis Sulfate] |  | 0.34 | 1.45 | -1.67 |  | -1.31 | -0.98 | -0.08 | -0.32 | -0.72 |  | -0.33 | -0.44 | -0.64 |  | 0.02 | -1.68 |
| O=C(c1ccc(OCCN2CCCCC2)cc1)c1c(-c2ccc(O)cc2)sc2cc(O)ccc12 [Raloxifene] | 12.3 ± 0.38 | 0.7 | -0.22 |  | -1.73 |  | -2.15 | 0.49 | 0.02 | -1.39 | -1.32 | 0.52 | -0.37 | 0.09 | 0.78 | -0.2 | 0.96 |
| CCCSc1ccc2[nH]c(NC(=O)OC)nc2c1 [Albendazole] |  | -0.36 | 0.54 | -0.04 | 0.62 | -0.51 | 0.31 | 0.33 | 0.37 | -0.61 | 0.26 | 0.38 |  | 0.29 |  |  | -0.39 |
| C[C@]12CC[C@@H]3c4ccc(OS(=O)(=O)O)cc4CC[C@H]3[C@@H]1CCC2=O [Estropipate] |  | 0.59 | 0.08 | -0.9 | -0.01 | -0.96 | -0.6 | -0.33 | -0.81 | -0.17 | 0.16 | -0.73 | -0.11 | -0.39 |  | -0.32 | -0.81 |
| Oc1c(Cl)cc(Cl)c2cccnc12 [Chloroxine] | 13.6 ± 0.85 | -16.8 | 3.4 | -0.75 | -1.29 | 13.2 | 11.5 |  | 28.2 | 12.7 | 1.02 | 33.8 |  | 32.5 |  |  | 21.7 |
| CC(=O)C1C(=O)C=C(C)OC1=O (stereo unspecified) [Sodium dehydroacetate] |  |  | 0.37 | 1.59 | 1.63 | -1.35 | 2.06 |  | 0.2 | 0.24 | 0.54 | 1.27 | 1.14 | 1.61 |  | -0.21 | 0.4 |
| O=C1CN(/N=C/c2ccc(-c3ccc([N+](=O)[O-])cc3)o2)C(=O)N1 [Dantrolene sodium] |  | 2.09 | 0.97 | 2.03 | -3.65 | 0.84 | -2.49 | 1.59 | 0.62 | -3.33 | -2.91 | -0.91 | -0.73 | 0.72 |  | -2.36 | 1.35 |

— the supplement of paper PMC8975748
